# In all, about 210,000 compounds went through this assay and about 5,900 (2.8%) were called active. Not shown: some 5% with an inconclusive outcome. The call rests on the fitted dose curve; in most records, active means well fitted activation curve with a large enough effect; inconclusive means small, poorly fitted or top-dose-only effect; inactive means no such curve, though single readings can be large or run the other way. Only a selection was taken, and actives are over-represented in it overall.
# Test: qHTS Assay for Enhancers of SMN2 Splice Variant Expression; further: nearly all actives have a fitted effect of over 55% in size; on activity change, positive = activation: % of control where 0% means no effect
# Settings: HEK293 SMN2-luciferase splicing reporter, luminescence, 30-36 h; series mostly up to 46.1 µM; activity change, positive = activation: at the top concentration
# Summary of the method: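 qHTS luciferase splicing reporter: luminescence rises when SMN2 exon 7 is included in transfected HEK293 cells. Compound exposure lasted 30-36 h at 37C, with 4.5 mM final sodium butyrate as control, followed by a ONE-Glo read.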
# Potency means the concentration at half of the fitted maximal effect.
Compound,"activity change, positive = activation",Potency
N#CC(=C1SC=CS1)c1nc(-c2ccccc2)cs1,–,11.2 µM (active)
N#Cc1ccc(OCc2nnc(-c3ccc([N+](=O)[O-])cc3)o2)cc1,7.74% (inactive),–
Cc1nn(C)cc1C(=O)NNC(=S)Nc1ccc(Cl)cc1,8.55% (inactive),–
O=C(Nc1ccc(-c2nnc(-c3ccccc3)o2)cc1)C1CCCO1 (centres undefined),–,3.55 µM (active)
CCOc1ccccc1C(=O)NC1(C(F)(F)F)C(=O)Nc2c1c(=O)[nH]c(=O)n2-c1ccc(F)cc1 (centres undefined),-3.45% (inactive),–
CCCCn1c(CNC(=O)C23CC4CC(CC(C4)C2)C3)nnc1SCC(=O)Nc1ccc(C)cc1,5.94% (inactive),–
Cc1c(C(N)=O)sc2ncn(CCOc3ccccc3)c(=O)c12,4.68% (inactive),–
CN(CC(=O)Nc1cccc(C(F)(F)F)c1)S(=O)(=O)c1cccs1,0.287% (inactive),–
CSCc1ccc(C(=O)Nc2cc(C)cc(C)c2)cc1,–,12.6 µM (active)
COc1ccc(N(C)C(=O)C2CCN(S(=O)(=O)c3cc(Br)cc4c3N(C(C)=O)CC4)CC2)cc1,11.2% (inactive),–
COC(=O)c1cn(-c2ccccc2)nc1-c1cccnc1,-22% (inactive),–
COc1ccc(NS(=O)(=O)c2ccc(NC(=S)NC(=O)CC(C)C)cc2)cc1,2.37% (inactive),–
CCOC(=O)CSc1nnc(-c2ccncc2)o1,-22.8% (inactive),–
O=C(NCC1CCC(C(=O)O)CC1)OCc1ccccc1 (centres undefined),-2.66% (inactive),–
O=C(CC1Oc2ccccc2NC1=O)NCc1ccc(F)cc1 (centres undefined),10.9% (inactive),–
CC(C)c1ccc(NC(=O)NC2CCCCC2)cc1,–,11.2 µM (active)
COc1ccccc1CNC(=O)CCn1c(=O)c2ccccc2n(CC(=O)Nc2cccc(Cl)c2)c1=O,1.83% (inactive),–
O=C(Nc1ccccc1)c1cccnc1Nc1ccccc1,-22.9% (inactive),–
COc1ccccc1OCc1nc2ccccc2s1,–,3.16 µM (active)
Cc1cc(=O)oc(C)c1C(=O)N1CCCCC1,-19% (inactive),–
Cc1ccc(C)c(Cn2c(=O)n(CCC(=O)NCc3ccc4c(c3)OCO4)c(=O)c3sccc32)c1,-7.25% (inactive),–
COc1ccc(CCn2cc3c(c2-c2ccc(Br)cc2)c(=O)n(C)c(=O)n3C)cc1OC,-0.506% (inactive),–

Compound,"activity change, positive = activation",Potency
Cc1ccc(CNC(=O)CCc2c(C)nc3nc(CNC(=O)OC(C)(C)C)nn3c2C)cc1,-8.75% (inactive),–
COc1cccc(-c2nc(S(=O)(=O)c3ccc(C)cc3)c(NCc3ccccc3)o2)c1,14.4% (inactive),–
O=C(Nc1ccc2oc(-c3ccc(O)c(Br)c3)nc2c1)c1cc2ccccc2o1,1.87% (inactive),–
CCCCOc1ccc(C(=O)NCc2ccco2)cc1,-27% (inactive),–
COc1ccc(N/N=C2/CCCCC2=O)cc1,18.6% (inactive),–
CCOC(=O)c1ccc(NC(=O)CC2C(=O)N(c3cccc(OC)c3)C(=O)N2C2CCCCC2)cc1 (centres undefined),1.93% (inactive),–
COc1ccc(C2=NC3(CCCCC3)N(CC(=O)Nc3ccc(C(C)C)cc3)C2=O)cc1,2.69% (inactive),–
CCNc1nc(-c2cc3ccccc3o2)cs1,–,3.16 µM (active)
COc1cccc(CNC(=O)c2ccc3c(Cl)c4c(nc3c2)CCCC4)c1,-13.9% (inactive),–
O=C(NCCc1c[nH]c2ccccc12)C(=O)NCC1CCCO1 (centres undefined),-8.48% (inactive),–
Cc1ccc(S(=O)(=O)c2nnn3c2nc(N2CCN(c4ccccc4F)CC2)c2cc(Cl)ccc23)cc1C,-3.67% (inactive),–
COc1ccc(-n2c(SCC(N)=O)nc3c(oc4ccccc43)c2=O)cc1,-12.5% (inactive),–
CC(C)(C)NC(=O)CSc1nc(-c2ccc(F)cc2)cc(C(F)(F)F)n1,17.7% (inactive),–
CS(=O)(=O)N(C(=O)NC(=O)NC1CCS(=O)(=O)C1)C1CCCCC1 (centres undefined),-4.22% (inactive),–
CCOC(=O)c1c(C)oc2ccc(N(C(=O)c3ccncc3)S(=O)(=O)c3ccc(CC)cc3)cc12,-21.7% (inactive),–
O=C(NNC(=O)c1ccc(Cl)cc1Cl)c1cccs1,–,12.6 µM (active)
Cc1cccc(OCC(=O)N(Cc2ccc(C(C)C)cc2)Cc2ccco2)c1C,2.91% (inactive),–
COc1cccc(NC(=O)CC2C(=O)NCCN2C(=S)Nc2ccc(F)cc2)c1 (centres undefined),-6.38% (inactive),–
Cc1cccc(C)c1OC(=O)CSc1nnc(-c2ccccc2)o1,-14.4% (inactive),–
O=C(CSc1nnc(-c2ccncc2)o1)NCc1ccc(Cl)cc1,-0.354% (inactive),–
Cc1ccc(-c2nn(CCC(=O)Nc3ccc(OC(F)(F)F)cc3)c(=O)c3ccccc23)cc1,-2.18% (inactive),–
C=C(C)CSc1nnc(-c2ccc(C)cc2)n1N,–,8.91 µM (active)

Compound,"activity change, positive = activation",Potency
COCCn1c(CCC(=O)Nc2cc(C)ccc2C)nc2cccnc21,7.93% (inactive),–
CCCc1nc2c(c(=O)c3ccccc3n2C)c(=O)n1C1CCCCCC1,-22.8% (inactive),–
CC(OC(=O)c1ccc2ccccc2n1)C(=O)c1ccccc1 (centres undefined),-3.13% (inactive),–
O=C(Cc1nn[nH]n1)NCCC1=CCCCC1,19.6% (inactive),–
COc1cc(SC)ccc1C(=O)NCCOc1ccccc1Cl,–,12.6 µM (active)
CS(=O)(=O)c1ccc2c(c1)SC1=NC(=O)/C(=C/c3ccco3)C(=N)N12,9.12% (inactive),–
CCOc1ccc(OCC)c(NC(=O)CN(c2ccc(C)cc2)S(=O)(=O)c2c(C)n[nH]c2C)c1,-8.29% (inactive),–
Cc1ccc(C)n1-c1nnc(N2CCC(C(=O)NCc3ccc(F)cc3)CC2)s1,-5.38% (inactive),–
Cc1ccccc1CSCC(=O)NC(=O)NC(C)(C)C,10.4% (inactive),–
Cc1cc(NC(=O)C2CCC(CNS(=O)(=O)c3ccc(Br)s3)CC2)ccc1Br (centres undefined),-18.2% (inactive),–
COc1ccc(OC)c(NC(=O)/C=C/c2ccc(C)o2)c1,-0.29% (inactive),–
Cn1c(=O)c2c(nc(SCC(=O)Nc3ccc(F)cc3)n2Cc2ccccc2)n(C)c1=O,-3.7% (inactive),–
COc1ccc(C(=O)n2nc(-c3ccc(C)cc3)nc2N)cc1OC,6.92% (inactive),–
Cc1cc(C)cc(NC(=O)CSc2oc(-c3ccccc3)nc2S(=O)(=O)c2ccc(Cl)cc2)c1,0.788% (inactive),–
COc1ccccc1CNc1nc2ccc(Cl)cc2n2cnnc12,-0.672% (inactive),–
COCCCNC(=O)c1c(NC(=O)c2cc(=O)c3cc(C)c(C)cc3o2)sc2c1CCCC2,15.5% (inactive),–
Cc1cccc(NC(=O)c2ccccc2NC(=O)C(C)(C)C)n1,-6.31% (inactive),–
CCn1nnnc1SCC(=O)c1ccc(C)cc1C,–,2.82 µM (active)
COC(=O)CSc1nccc(-c2cccs2)n1,-2.36% (inactive),–
CCc1nnc(NC(=O)c2cccs2)s1,15% (inactive),–
